This is a sample that favours compounds with a hit; in the whole collection about 10% have one here.
GPT2 inh: GPT2 alanine aminotransferase inhibition; Q8TD30; Recombinant GPT2, coupled pyruvate oxidase/HRP Amplex Red fluorescence; Potency, µM (top dose mostly 57.7 µM), inactives show top-dose activity change, negative = inhibition, hits mostly inhibitors; 100,000 tested, 0.25% active; also: % is scaled to controls: 0 for no effect and ±100 for the full control effect; nearly all actives have a fitted effect of over 60% in size
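GPT2 10ng/uL, a-KG 250uM, L-Ala 2mM, HEPES pH7.5 + 0.0001% Tween; 30 min RT. Then Amplex mix (PO/HRP/ThPP), 30 min RT dark, fluorescence. AOA 50uM used as positive control.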
3T3 cytotox: cytotoxic compounds in NIH 3T3 cells. AID 1345082. 94,000 tested, 4.3% active. NIH 3T3 viability, CellTiter-Glo ATP luminescence, 48-72 h. Potency, µM (highest dose often 96.7 µM), without a hit: top-dose activity change, negative = cytotoxicity, actives largely listed as inhibitors; also: % is scaled to controls: 0 for no effect and ±100 for the full control effect; nearly all actives have a fitted effect of over 55% in size
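NIH 3T3 cells at 400 cells/well received 23 nL of compound by pintool and were incubated 48 or 72 h at 37 °C. Viability was read as ATP-coupled CellTiter-Glo luminescence.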
hNpr1 antagonist: antagonists of human natriuretic peptide receptor Npr1; HEK293 hNpr1 GloSensor cGMP, ANP-stimulated luminescence; Potency, µM (highest dose often 46.3 µM), for the others: at the highest dose activity change, negative = inhibition, usual class: inhibitors; P16066; 76,000 tested, 1.6% active; calls by dose curve; also: % is scaled to controls: 0 for no effect and ±100 for the full control effect; nearly all actives have a fitted effect of over 60% in size
Target sequence (P16066 whole entry, looked up): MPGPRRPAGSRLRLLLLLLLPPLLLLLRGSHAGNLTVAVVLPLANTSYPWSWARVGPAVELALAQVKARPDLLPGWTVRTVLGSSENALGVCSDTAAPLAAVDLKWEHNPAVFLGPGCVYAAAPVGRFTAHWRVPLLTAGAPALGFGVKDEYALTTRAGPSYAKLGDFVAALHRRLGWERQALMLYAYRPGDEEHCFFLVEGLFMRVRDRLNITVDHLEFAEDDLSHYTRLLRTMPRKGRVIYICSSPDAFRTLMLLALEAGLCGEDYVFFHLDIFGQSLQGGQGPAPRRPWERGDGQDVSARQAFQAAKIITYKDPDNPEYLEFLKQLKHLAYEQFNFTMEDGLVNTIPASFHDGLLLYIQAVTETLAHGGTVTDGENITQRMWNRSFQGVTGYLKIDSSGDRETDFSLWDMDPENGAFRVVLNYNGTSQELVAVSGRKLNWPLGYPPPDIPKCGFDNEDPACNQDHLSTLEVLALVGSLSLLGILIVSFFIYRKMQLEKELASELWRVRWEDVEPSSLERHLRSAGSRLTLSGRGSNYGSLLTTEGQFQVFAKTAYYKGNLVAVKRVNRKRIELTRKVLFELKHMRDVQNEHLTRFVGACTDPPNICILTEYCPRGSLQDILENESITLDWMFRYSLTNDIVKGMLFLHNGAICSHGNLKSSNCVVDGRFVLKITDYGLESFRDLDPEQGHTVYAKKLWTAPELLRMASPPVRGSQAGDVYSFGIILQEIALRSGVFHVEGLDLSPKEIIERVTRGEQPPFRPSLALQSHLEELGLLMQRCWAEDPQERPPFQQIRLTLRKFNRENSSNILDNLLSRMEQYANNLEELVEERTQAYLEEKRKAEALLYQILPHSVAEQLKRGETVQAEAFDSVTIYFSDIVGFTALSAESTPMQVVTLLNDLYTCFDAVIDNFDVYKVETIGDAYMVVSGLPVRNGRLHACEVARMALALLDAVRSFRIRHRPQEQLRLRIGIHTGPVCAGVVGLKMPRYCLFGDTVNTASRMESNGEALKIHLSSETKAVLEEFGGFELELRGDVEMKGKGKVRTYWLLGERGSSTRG
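HEK293 cells stably expressing human Npr1 and cGMP GloSensor pGS-40F, loaded 2 h with 2% GloSensor reagent, given compound 30 min at room temperature. Luminescence read before and 20 min after 0.1 nM hNppA.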
HEK cytotox: kills HEK 293 cells | HEK 293 viability, ATP luminescence (CellTiter-Glo), 48-72 h | Potency, µM (highest dose often 115 µM), for inactives: top-dose activity change, negative = cytotoxicity, actives largely listed as inhibitors | 94,000 tested, 6.6% active; also: % is scaled to controls: 0 for no effect and ±100 for the full control effect; nearly all actives have a fitted effect of over 60% in size
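HEK 293 cells at 250 cells/well were exposed to compounds by pintool transfer for 48 or 72 hr at 37 degree Celsius, 5% CO2. Viability was read as ATP-coupled luminescence with CellTiter-Glo after 10 min at room temperature.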
FLuc inh-1: inhibitors of firefly (Photinus pyralis) luciferase. purified P. pyralis luciferase, luminescence, biochemical. Potency, µM (highest dose often 115 µM), usual class: inhibitors. 76,000 tested, 2.5% active; also: % is scaled to controls: 0 for no effect and ±100 for the full control effect; nearly all actives have a fitted effect of over 65% in size
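Purified 10nM P. pyralis luciferase with 10uM D-luciferin and 10uM ATP in 50mM Tris acetate pH 7.5, 10mM Mg acetate, 0.01% Tween-20, 0.05% BSA. qHTS titration; luminescence read by CCD imager.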
FLuc SDR -ATP: firefly luciferase binding stabilization, ATP absent; Potency, µM (series often up to 32.7 µM), for inactives: at the top dose activation (signal gain), hits mostly activators; 1,300 tested, 7.8% active; shares compounds with FLuc inh-1; Purified FLuc-C-HiBiT, Nano-Glo HiBiT luminescence, no ATP; also: nearly all actives have a fitted effect of over 55% in size
FLuc SDR ATP: binders stabilizing firefly luciferase, plus ATP | Potency, µM (top dose mostly 32.7 µM), inactives show at the highest dose activation (gain of signal), most hits filed as activators | 1,300 tested, 8.7% active | purified FLuc-C-HiBiT + ATP, HiBiT complementation luminescence | shares compounds with FLuc inh-1;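 also: signal reports ligand binding via conformational change of the enzyme rather than luciferase catalysis; % of control where 0% means no effect; nearly all actives have a fitted effect of over 55% in size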
FLuc inh-2: inhibitors of firefly luciferase enzymatic activity; shares compounds with FLuc inh-1; purified FLuc-C-HiBiT enzyme, luciferin luminescence; Potency, µM (titrated, usually from 32.7 µM), inactives show at the top dose activity change, negative = inhibition, most hits filed as inhibitors; 1,300 tested, 42% active; AID 1963320; also: % is scaled to controls: 0 for no effect and ±100 for the full control effect; nearly all actives have a fitted effect of over 70% in size
* hit, by the source's call; i = inactive; ? = inconclusive; . = no result given; [ ] = dose if it differs, or a comment. Unless noted, calls follow the shape of the dose curve; as a rule, active = well fitted curve in the direction sought with a large enough effect; inconclusive = small, poorly fitted or top-dose-only effect, or another doubt; inactive = no such curve, though single readings can be large; an effect the other way counts as inactive or inconclusive. Potency is read from the fitted curve at half-maximal effect.

SMILES | GPT2 inh | 3T3 cytotox | hNpr1 antagonist | HEK cytotox | FLuc inh-1 | FLuc SDR -ATP | FLuc SDR ATP | FLuc inh-2
COc1cccc(CN2CCCC3(C2)NC(=O)c2ccccc2O3)c1 (stereo not given) | ? | ? | 0%[70.6 µM] | -26%[172 µM] | i | . | . | .
Cc1ccc(-n2ncc3c(N4CCC(Cc5ccccc5)CC4)ncnc32)cc1 | . | . | . | . | . | 16% | 16% | -17%
Cc1ccc2nc(-c3ccc(NC(=O)c4ccc(S(C)(=O)=O)cc4)cc3)sc2c1 | . | . | . | . | . | 13% | 8% | -1%
CCOc1cccc2cc(-c3nc4ccc(C(=O)O)cc4[nH]3)c(=O)oc12 | . | . | . | . | . | ? | 0.16µM* | 0.16µM*
CC(C)C1=NOC2(CCCN(CC3CCCCC3)C2)C1 (stereo not given) | -2%[88.5 µM] | -7%[138 µM] | . | -17%[172 µM] | . | . | . | .
O=C(c1ccco1)N1CCC(OC2CCN(Cc3ccccc3)CC2)CC1 | -7% | -11% | 6% | -4% | i | . | . | .
Cc1cnc(CNC(=O)c2cc(CN3CCC(Cc4ccccc4)CC3)on2)cn1 | -6% | -20% | -2% | ? | i | . | . | .
Cc1ccc(-n2ncc3c(NC4CCCCC4)ncnc32)cc1Cl | . | . | . | . | . | 33% | ? | 2.8µM*
O=C(NCc1cccc(Cl)c1)c1cc(-c2cccc(C(F)(F)F)c2)c2nncn2n1 | i | -21% | . | -25% | . | . | . | .
CCOc1ccc2c(n1)CCN(C(=O)NCC(C)C)C2 | 3% | -20% | 6% | -17% | ? | . | . | .
CC(=O)NCCC1CCN(C(=O)Nc2ccc(C)cc2)CC1 | -13% | 3% | -21% | 10% | 8.9µM* | ? | ? | ?
COCCCNC(=O)c1cc(-c2cccc(C(F)(F)F)c2)nc2c1cnn2C | 1% | -17% | . | -4% | . | . | . | .
CCCNC(=O)N1CCOC[C@H](Oc2ccccc2)C1 | i | i | 5%[70.6 µM] | i | i | . | . | .
O=C(Nc1ccccc1)C1CCN(C(=O)N2CC3CC(C2)[C@H]2CCCC(=O)N2C3)CC1 (stereo not given in full) | i | -6% | -5% | -3% | i | 11% | 8% | 5%
c1ccc(-c2ccnc(NCCc3c[nH]c4ccccc34)n2)nc1 | -4% | ? | -27% | ? | 8.9µM* | 16% | 12% | ?
Cc1ccc(-n2ncc3c(N4CCCCC4)ncnc32)cc1Cl | . | . | . | . | . | 8.8µM* | 1.8µM* | 0.79µM*
Nc1ccc2nc(-c3ccc(O)cc3)sc2c1 | . | . | . | . | . | 3.9µM* | ? | 0.62µM*
O=C(Nc1cccnc1)c1nc2c(o1)CCN(Cc1nccs1)CC2 | . | . | . | . | . | 25%[49.3 µM] | 17%[49.3 µM] | ?
CCn1c(CN2CCN(c3nc4ccccc4s3)CC2)nnc1C1CC(N)C1 (stereo not given) | i | -1% | 4% | -11% | i | . | . | .
CCCc1nc(C(=O)N2CCN(c3nc4ccccc4s3)CC2)cs1 | 0%[11.5 µM] | ? | ? | ? | i | . | . | .
C#CCNC(=O)c1nc(-c2cccnc2)c2cnccn12 | i | -22%[138 µM] | 13%[70.6 µM] | ? | i | . | . | .
Cc1ccc(-c2cc3c(=O)n(CCNC(=O)c4cccc5[nH]ccc45)ccn3n2)cc1C | i | 32µM* | -15% | 35µM* | 5.6µM* | 23% | 15% | 7.9µM*
CN(c1ccccc1)c1cc(=O)c2ccnc(-c3ccccc3O)c2o1 | 0%[88.5 µM] | ? | -4%[70.6 µM] | ? | i | . | . | .
COc1ccccc1-c1ncc2c(n1)OCCN(Cc1ccc(F)cc1F)C2=O | -17%[88.5 µM] | ? | -3%[70.6 µM] | -35%[172 µM] | i | . | . | .
O=C(Nc1ccc2c(N3CCCCC3)ncnc2c1)c1ccc(F)c(F)c1 | -9% | -12% | 2% | -30% | i | . | . | .
O=C(Cc1cccc(Cl)c1)N1CCn2c(nnc2-c2ccccc2)C1 | 1% | ? | -24% | -21% | 2.8µM* | 14% | 19% | ?
COc1ccc(C(=O)NCCNC(=O)c2cccc(-c3ccc(SC)cc3)c2)cc1 | i | ? | . | ? | . | . | . | .
Cc1ccc(C(=O)Nc2cccc3cccnc23)cc1Cl | . | . | . | . | . | 9% | 8% | -14%
CC(=O)c1cccc(NC(=O)Cn2c(-c3ccccc3)nc(C)cc2=O)c1 | i | -12% | -2% | ? | i | . | . | .

Screening results (PubChem BioAssay)
